According to PubChem BioAssay:
The source made the active and inactive calls. How the calls were made is not given here. Starred links: 1 amine or outer side, 2 acyl side, 3 side chain; linkers in the order of their positions; H or OH if unused. Positions of bridges follow the written chain, without caps; N, C: chain ends. Non-standard residues stand in square brackets, D forms with d. Residues, ends and D or L forms follow the SMILES beside them. ξ: configuration not given here. *: point of attachment. ΔAla(E,3-NHCONH2) = NC(=O)N/C=C(/N)C(=O)O; X1 = NC1=NCCC(C(N[*:1])C(=O)[*:2])N1; ξβ3hOrn = NCCCC(N)CC(=O)*; Dap = NC[CH](N)C(=O)O

Tested on: Aerobactin synthetase IucA (Klebsiella pneumoniae hvKP1)
Assay: IucA enzyme inhibition, primary screen, biochemical, Spectrum library (AID 1346200);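 further: 100% = wells without compound and 0% = wells lacking enzyme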
Conditions: malachite green pyrophosphate, A620, at 8 µM, active compounds read low

Structure (SMILES)	activity remaining
CC(=O)Oc1cc(OC(C)=O)c2c(c1)O[C@H](c1ccc(OC(C)=O)c(OC(C)=O)c1)[C@H](OC(C)=O)C2	108% (inactive)
COc1cc(S(C)=O)ccc1-c1nc2ncccc2[nH]1 (centres undefined)	108% (inactive)
O=c1c(O)c(-c2ccc(O)c(O)c2)oc2c(O[C@@H]3O[C@H](CO)[C@H](O)[C@@H](O)[C@H]3O)c(O)cc(O)c12	96.1% (inactive)
O=c1c(O)c(-c2ccccc2)oc2ccc3occc3c12	104% (inactive)
C=CCSC[C@@H](N)C(=O)O	98.6% (inactive)
CCOc1ccc(Cc2nccc3cc(OCC)c(OCC)cc23)cc1OCC	109% (inactive)
CCc1ccc(CCOc2ccc(CC3SC(=O)NC3=O)cc2)nc1 (centres undefined)	120% (inactive)
O=c1cc(-c2ccccc2)oc2cccc(O)c12	99.1% (inactive)
CCCCCC1C(=O)CCC1CC(=O)OC (centres undefined)	118% (inactive)
O[C@H]1[C@H](O)[C@@H](O)C2OC[C@H]1O2	119% (inactive)
COC(=O)CC1C(C)(C)C(OC(C)=O)[C@@H]2[C@@H](OC(C)=O)[C@]34O[C@@]2(O)[C@]1(C)C3CC[C@]1(C)C4=CC(=O)O[C@H]1c1ccoc1 (some centres undefined)	124% (inactive)
C1N2CN3CN1CN(C2)C3	104% (inactive)
COc1ccccc1/C=C\C(=O)O	90.4% (inactive)
COc1ccc2c(c1)OC[C@@H](Cc1ccc(OC)c(OC)c1)[C@H]2O	109% (inactive)
COC(=O)C[C@@H]1C2(C)C(=O)[C@@H](CC3=C4CC(=O)O[C@@H](c5ccoc5)[C@]4(C)CCC32)[C@H](OC(C)=O)C1(C)C (some centres undefined)	112% (inactive)
C/C=C/c1ccc(OC)cc1	98.6% (inactive)
CC1C/C=C/C=C/C=C/C=C/C(O[C@@H]2O[C@H](C)[C@@H](O)[C@H](N)[C@@H]2O)CC2OC(O)(CC(O)CC3OC3/C=C/C(=O)O1)CC(O)C2C(=O)O (some centres undefined)	118% (inactive)
NC1=NCCN1CC(=O)O	112% (inactive)
COc1ccc2c(=O)c(CC(=O)O)coc2c1	117% (inactive)
NCCCC(N)CC(=O)NCC1NC(=O)C(CO)NC(=O)C(N)CNC(=O)C(C2CCN=C(N)N2)NC(=O)/C(=C\NC(N)=O)NC1=O (stereo not drawn) (H-[Dap]S[Dap](ξβ3hOrn)[ΔAla(E,3-NHCONH2)][X1]; lactam 1-C; configuration not given here)	101% (inactive)
COc1c(O)cccc1O	87.7% (inactive)
Cc1c(C(N)=O)cc([N+](=O)[O-])cc1[N+](=O)[O-]	106% (inactive)
C=CCSSSCC=C	91.6% (inactive)
O=C(CCCCCCCCCCCCC1CCCC1)Nc1ccc(S(=O)(=O)c2ccc(NC(=O)CCCCCCCCCCCCC3CCCC3)cc2)cc1	94.8% (inactive)
CCCCCCCCCc1ccc(OCCOCCOCCOCCOCCOCCOCCOCCOCCO)cc1	109% (inactive)
CC[C@H](C)C(=O)O[C@H]1CCC=C2C=C[C@H](C)C(CCC3C[C@@H](O)CC(=O)O3)[C@H]21 (some centres undefined)	102% (inactive)
COc1ccc(C(Cl)=C(c2ccc(OC)cc2)c2ccc(OC)cc2)cc1	117% (inactive)
NS(=O)(=O)c1cc2c(cc1C(F)(F)F)NC(Cc1ccccc1)NS2(=O)=O (centres undefined)	98.7% (inactive)
CCC(C)C(=O)O[C@H]1C[C@H](O)C=C2C=C[C@H](C)[C@H](CC[C@@H](O)C[C@@H](O)CC(=O)O)C21 (some centres undefined)	113% (inactive)
